Results reported in PubChem BioAssay AID2732 (Emory University Molecular Libraries Screening Center, 2010).
About 8,200 (3.7%) of roughly 220,000 compounds were called active. The full list was thinned out, with actives kept by preference. Unmarked numbers belong to inactive results.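 How the source made its calls: active means compounds that reduced the stress-induced luciferase reporter signal by more than about 70% of percent inhibition (limit read from the data); inactive means the rest.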

Assay: blockers of ER-stress CHOP reporter expression – cell-based, unfolded protein response, luciferase reporter, primary screen (AID 2732);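 further: 0% = tunicamycin plus vehicle and 100% = wells without tunicamycin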
Conditions: CHO-K1 CHOP-promoter luciferase, tunicamycin-induced, 15-18 h; at 10 µM; active compounds read high

Row | SMILES | inhibition
1 | O=C(Nc1ccc(Cl)cc1)Nc1nnc(/C=C/c2ccccc2)s1 | 46.8%
2 | O=C(Nc1ccccc1F)c1ccccc1-c1ccccc1 | 1.92%
3 | COc1ccc(S(=O)(=O)N2CCCC2)c(C)c1C | 31.7%
4 | CCOc1cc(C)c(Cl)cc1S(=O)(=O)n1nnc2ccccc21 | 73.7% (active)
5 | COC(=O)c1ccccc1OCC(=O)N1CCN(c2ccc(Cl)cc2)CC1 | 22.2%
6 | C=CCOc1nc2c(c(=O)n(C)c(=O)n2C)n1Cc1ccc(Cl)cc1Cl | 93.2% (active)
7 | COc1cc([N+](=O)[O-])ccc1NC(=O)CN1CCCC1 | -4.65%
8 | COC(=O)c1sc(SC)c(S(=O)(=O)C(C)C)c1N/N=C(\C#N)S(=O)(=O)c1ccccn1 | 5.06%
9 | Cc1cnc(NC(=O)CSc2c(Cl)cccc2Cl)s1 | 74.4% (active)
10 | Cc1nc2sc(C(=O)c3ccccc3)c(N)c2c2c1CCCC2 | 0.62%
11 | Cc1ccsc1C(=O)OCC(=O)c1cc2ccccc2o1 | 67.4%
12 | CCOC(=O)c1ccc(N=C2SC(C(=O)NC)CC(=O)N2CCc2ccccc2)cc1 (stereo unspecified) | -10.9%
13 | CN(C)S(=O)(=O)c1ccc(NC(=O)COC(=O)Cn2[nH]c(=O)c3ccccc3c2=O)cc1 | 0.58%
14 | CCOc1ccc2sc(NS(=O)(=O)c3ccc(N)cc3)nc2c1 | 5.24%
15 | CCOC(=O)CSc1ccccn1 | -0.03%
16 | CC(C)(O)C#Cc1ccc(C(=O)N2CCC(C(N)=O)(N3CCCCC3)CC2)cc1 | 20.2%
17 | O=S(=O)(c1ccc(F)cc1)N1CCN(Cc2ccccc2C(F)(F)F)CC1 | 88% (active)
18 | COc1cccc(CNC(=O)Cc2csc(Nc3nc(=S)[nH]c4ccccc34)n2)c1 | 49.7%
19 | COc1ccc(C)cc1NC(=O)C(OC(=O)c1cccc(S(=O)(=O)N(C)c2ccccc2)c1)c1ccccc1 (stereo unspecified) | -0.27%
20 | O=C(Nc1ccccc1N1CCN(C(=O)c2ccccc2)CC1)c1ccc2c(c1)OCO2 | 40%
21 | Cc1cc(NC(=O)CSc2nc(C(C)C)nc3sc4c(c23)CCC(C)C4)no1 (stereo unspecified) | 78.5% (active)
22 | NC(=O)c1c(NC(=O)CSc2nnc(-c3ccco3)n2N)sc2c1CCCC2 | 22.2%
23 | COc1cccc(C(=O)Nc2nc3ccc(S(C)(=O)=O)cc3s2)c1 | 8.18%
24 | Cc1cccc(-n2c(N)c(C(=O)N3CCN(C)CC3)sc2=S)c1 | -3.45%

Row | SMILES | inhibition
25 | CCCN(CCC)S(=O)(=O)c1ccc(C(=O)N2CC3CCC(CC3)C2)cc1 | 5.98%
26 | Cc1ccc(NC(=O)CN(C)Cc2ccc(F)cc2)c([N+](=O)[O-])c1 | 71.6% (active)
27 | O=c1c2cc(-c3ccccc3)sc2nc2n1N=C(c1cccs1)CS2 | -4.25%
28 | CCCc1ccc(OCc2ccc(C(=O)N/N=C/c3cccc([N+](=O)[O-])c3)o2)c(OC)c1 | 85.8% (active)
29 | O=C(NCCCn1ccnc1)C(=O)NCC1OCCN1S(=O)(=O)c1cc(F)ccc1F (stereo unspecified) | 19.4%
30 | C=CCn1c(SCc2nnc(-c3ccccc3)o2)nnc1C(O)c1ccccc1 (stereo unspecified) | 14%
31 | Cn1c(CSCC(=O)Nc2ccccc2)nnc1SCc1ccccc1 | -6.7%
32 | CCOC(=O)c1cc(Sc2ccccc2N)cc(C(=O)OCC)n1 | 15.6%
33 | C=CC(COCc1ccccc1)N(Cc1ccccc1)S(=O)(=O)c1ccccc1Br (stereo unspecified) | 13.4%
34 | O=[N+]([O-])c1cccc(Nc2c3ccccc3nc3ccccc23)c1 | 47.9%
35 | O=P(O)(CN1CCCCCC1)C1Cc2ccccc2C1 | 4.35%
36 | Cc1cccc(NC(=S)NC(=O)c2ccc(Br)o2)c1 | -36.1%
37 | Cc1ccc(-c2c[n+](CC(=O)Nc3ccccc3)c3n2CCC3)cc1 | 16.6%
38 | CCN1/C(=C/c2ccc3ccc(C)cc3[n+]2CC)Sc2ccccc21 | 73% (active)
39 | CSc1nc(C)nc2c1c(=O)n(C)c(=O)n2C | 11.2%
40 | CCN(CC)C(=O)CN(c1cccc([N+](=O)[O-])c1)S(=O)(=O)c1ccccc1 | 0.69%
41 | O=C(/C=C/c1ccc(Cl)cc1)Nc1ccc(S(=O)(=O)Nc2ncccn2)cc1 | 15.1%
42 | CCCCOc1ccc(-c2ncc(C(=O)OCC)c(N)n2)cc1 | 87.4% (active)
43 | CCn1nc(C)c(NC(=O)/C=C/c2ccc(OC)c(COc3ccc(Br)cc3)c2)c1C | 86.6% (active)
44 | C=C(C)C(=O)Nc1cccc(C2=NOC3(C2)C[C@H](C(N)=O)N(C(=O)C(c2ccccc2)c2ccccc2)C3)c1 (stereo partly specified) | -8.97%
45 | O=C(O)Cc1csc(NC(=O)CSc2nnnn2-c2ccc(O)cc2)n1 | -5.01%
46 | Cc1cc(C)cc(N(CC(=O)N2CC=C(c3ccccc3)CC2)S(=O)(=O)c2c(C)noc2C)c1 | 70% (active)
47 | Cc1ccc(C(c2nnnn2CS(=O)(=O)c2ccc(C)cc2)N2CCC(C(N)=O)CC2)cc1 (stereo unspecified) | 33.9%
48 | CCN(c1ccccc1)S(=O)(=O)c1ccc(C(=O)Nc2nccs2)cc1 | 31.6%

Row | SMILES | inhibition
49 | Cc1nc(NCc2ccccc2)c(C(N)=O)c2c1COC(C)(C)C2 | -8.11%
50 | N#CCC(=O)N/N=C/c1cn(Cc2ccc3ccccc3c2)c2ccccc12 | 1.95%
51 | Cc1ccc(OCC(=O)Nc2ccc(-c3nc4ncccc4o3)cc2)cc1 | -4.24%
52 | COc1ccc(SC[C@H](Cc2ccccc2)N2CCN(CCc3ccccc3)CCC2=O)cc1 | 26.9%
53 | Cc1ccc(NC(=O)C(=O)NCc2ccc(/C=N/NC(=O)c3c(C)nc4cc(C)ccn34)o2)cc1 | 78.9% (active)
54 | Cc1ccc(-c2nc(CS(=O)CC(=O)N3CCN(c4ncccn4)CC3)c(C)o2)cc1 (stereo unspecified) | 44.5%
55 | Cc1cc(C)cc(NS(=O)(=O)c2ccc(Oc3ncc(C(F)(F)F)cc3Cl)cc2)c1 | 90.3% (active)
56 | CS(=O)(=O)c1ccc2nnn(OCC(=O)Nc3cccc(C#N)c3)c2c1 | 7.09%
57 | CC(C)c1nc(SCC(=O)NC(=O)NC(C)(C)C)n[nH]1 | 18.7%
58 | O=C(c1ccc(=O)oc1)N1CCC(C(O)(c2ccccc2)c2ccccc2)CC1 | 18.9%
59 | CC(=O)c1c(C)[nH]c(C(=O)COC(=O)c2cccc(S(=O)(=O)N(C)c3ccccc3)c2)c1C | 86.8% (active)
60 | O=C(Nc1n[nH]c(C(F)(F)F)n1)c1cccs1 | 3.43%
61 | Cc1nnc(SC(C(=O)c2ccccc2)c2ccccc2)[nH]c1=O (stereo unspecified) | -8.07%
62 | CCC(CC)C(=O)N1CC(=O)Nc2ccc(Br)cc2C1c1ccccc1 (stereo unspecified) | 81.3% (active)
63 | O=C(c1ccc(Cl)c([N+](=O)[O-])c1)N1CCN(c2ccccc2)CC1 | -20.4%
64 | CC(C)n1c(CN2CCN(Cc3ccccc3)CC2)nc2ccccc21 | -0.64%
65 | Cc1c(C)c(C)c2[nH]c(=S)[nH]c2c1C | 20.2%
66 | C/C(=N/NC(=O)CN1CCN(S(=O)(=O)c2ccc(Br)cc2)CC1)c1ccncc1 | 10.9%
67 | CSc1ccccc1NC(=O)CN(C)CC(=O)Nc1ccc(Cl)cc1[N+](=O)[O-] | 18.7%
68 | Cc1ccc(N2C(=O)CC(N3CCSCC3)C2=O)c(C)c1 (stereo unspecified) | 19.1%
69 | CCOC(=O)C1=C(O)CSC1=Nc1cccc(Cl)c1 | 12.7%
70 | Cc1onc(-c2c(Cl)cccc2Cl)c1C(=O)NNC(=O)c1c(-c2c(Cl)cccc2Cl)noc1C | -2.75%
71 | Cc1nc(Cl)c2oc3ccccc3c2n1 | -37.5%
72 | Cc1ccc2c(c1)C(c1ccccc1)N(C(=O)c1ccc(S(=O)(=O)N3CCOCC3)cc1)CC(=O)N2 (stereo unspecified) | 18%

Row | SMILES | inhibition
73 | O=C(NNS(=O)(=O)c1ccccc1)c1cnn(-c2ccc(Cl)cc2)c1C(F)(F)F | -3.7%
74 | Nn1c(SCc2ccccc2)nnc1C1CCCCC1 | -9.53%
75 | Cc1cccc(-[n+]2c(-c3cccc(Br)c3)[nH]c3nc4ccccc4nc32)c1 | 18.3%
76 | O=C(CC(c1ccccc1)c1cc(Cl)ccc1O)NCCN1CCOCC1 (stereo unspecified) | -2.25%
77 | COc1cccc(CN(C)CC(=O)Nc2sc3c(c2C#N)CCC3)c1 | 3.74%
78 | CCOC(=O)c1ccc(N2C(=O)CC(N(C)Cc3ccccc3)C2=O)cc1 (stereo unspecified) | 40.7%
79 | CCCc1nc(N2CCN(C)CC2)c2sc(=S)n(-c3ccccc3)c2n1 | 74.7% (active)
80 | COc1ccc(C(=O)Nc2ccccc2C(=O)N/N=C/c2ccccc2OC)cc1 | -12.8%
81 | COc1ccccc1N(C)S(=O)(=O)c1ccc(C(=O)NC2CCCCCC2)cc1 | 19.2%
82 | CCC(=O)N1CCCc2ccccc21 | -4.19%
83 | COc1ccc(NC(=O)Nc2ccc3nsnc3c2)cc1 | 4.53%
84 | O=S(=O)(Nc1n[nH]c(C(F)(F)F)n1)c1ccccc1 | 11.6%
85 | COc1ccc(C(CCN(Cc2ccc(OC)c(OC)c2)C(=O)CCl)c2ccccc2)cc1 (stereo unspecified) | 106% (active)
86 | COc1ccc(/C=C2\SC(=N)N(c3ccc(F)cc3)C2=O)cc1 | 38.3%
87 | CCOC(=O)c1c(N)sc2c1CCCC2=O | 4.68%
88 | Cc1noc(C)c1COc1ccc2ccc(=O)oc2c1 | 2.13%
89 | O=C(c1cccc2ccccc12)N1CCN(c2ccccc2F)CC1 | 91.4% (active)
90 | CC1=C/C(=N\S(=O)(=O)c2ccccc2)C(C(C)C)=CC1=O | 49.7%
91 | C#CCO[C@@H]1C[C@H](n2cnc3c(=O)[nH]c(NC(=O)C(C)C)nc32)O[C@@H]1CO | -12.9%
92 | CCOC(=O)c1cnc(SCc2nc(N)nc(Nc3ccc(OC)cc3)n2)nc1N | 27.6%
93 | CCNc1nc(Oc2ccc(C(=O)OC)cc2)nc(N2CCOCC2)n1 | -6.61%
94 | Cc1ccc(Nc2cc(C)nc3c(C)ccc([N+](=O)[O-])c23)cc1 | 71.4% (active)
95 | COc1ccc(NC(=O)C2=NNC(=O)CC2)cc1S(=O)(=O)N1CCCCC1 | 14.5%
96 | CC(c1ccco1)N(C(=O)Nc1ccccc1)C1CCCCC1 (stereo unspecified) | 36.4%
